Screening data as filed in PubChem.
An excerpt weighted towards active compounds, which were near 4.3% of everything screened.
AF4-AF9 inh – MLL-AF4/AF9 protein interaction inhibition; 0.47% of 350,000 active; inhibition, % at 10 µM; AlphaScreen, biotin-AF4 peptide binding to FLAG-AF9; P42568;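 active means every replicate reaching a set inhibition limit, whatever the replicate mean, cut at about 25% in these data; inconclusive means mean inhibition reaches that limit but some replicates miss it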
Wnt act – activates Wnt/beta-catenin signaling in a reporter cell assay; activation, % at 9.35 µM; activator, plate reader; AID 743398; 1.2% of 300,000 active; in the data active means activation above about 30%, passing the limit was not always enough; inconclusive means no clear call, values can overlap the other calls
esBAF inh – blocks esBAF chromatin remodeling in mouse ES cells; Bmi1-luciferase knock-in reporter, 24 h; 100% = twice the neutral-well signal; reporter increase, % at 12.5 µM; 2% of 350,000 active; AID 602393; in the data active means activation above about 40%; inconclusive means no clear call, values can overlap the other calls;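 further: a rise in the Bmi1 reporter signal indicates esBAF inhibition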
SMARCA2 act – SMARCA2 function activation, primary screen; activation, % at 9.1 µM; 1% of 370,000 active; AID 652017; MG213 cells, MMTV-luciferase reporter, dexamethasone, overnight; in the data active means activation above about 7.8%
MITF TRPM1 HTS – MITF TRPM1 promoter activation in melanoma cells; SK-MEL-5 TRPM1-promoter luciferase, 24 h; % of positive control, neutral wells = 0; activation, % at 12.5 µM; 0.75% of 300,000 active;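 active means mean activation of at least 80% with every replicate also reaching 80%; inconclusive means mean reaches 80% but some replicate falls short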
FGF22 binding – FGF22 (human) thermal shift binding; recombinant FGF22 thermal shift, SYPRO orange fluorescence; percent of sucrose octasulfate shift, DMSO zero; Q9HCT0; 1.5% of 340,000 active; activity (Tm shift, normalised), % at 9.99 µM;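 active means mean Tm shift, scaled 0 neutral to 100 positive control, at about 1.3% or above, every replicate too, limit read from the data; inconclusive means no clear call, values can overlap the other calls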
Target sequence (Q9HCT0 whole entry, looked up): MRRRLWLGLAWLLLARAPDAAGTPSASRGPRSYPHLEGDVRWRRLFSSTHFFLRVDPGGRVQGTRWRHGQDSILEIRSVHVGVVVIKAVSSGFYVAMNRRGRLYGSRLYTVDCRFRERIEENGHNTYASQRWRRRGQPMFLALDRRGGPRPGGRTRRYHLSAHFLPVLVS
A number is an active result; – = inactive; ? = inconclusive; · = not tested or not shown; ! = not active in a repeat.

SMILES	AF4-AF9 inh	Wnt act	esBAF inh	SMARCA2 act	MITF TRPM1 HTS	FGF22 binding
Cc1ccc(S(=O)(=O)NNC(=O)Nc2ccc(Cl)cc2)cc1	·	–	–	8.8	–	·
O=C(NC(=S)Nc1ccc2ncccc2c1)c1ccccc1	–	–	67	–	–	–
Cc1[nH]n(-c2nc(-c3ccc(Cl)cc3)cs2)c(=O)c1N=Nc1ccc(O)cc1	–	–	·	–	–	43
Cc1ccccc1-c1nc2ccccc2[nH]1	·	·	58	–	–	·
COc1ccc2[nH]cc(/C=C/C(=O)c3ccccc3)c2c1	–	39.2	·	–	?	–
NCC[C@@H]1CC[C@@H](NC(=O)C2CCC2)[C@H](CO)O1	–	·	–	·	·	–
Cc1ccc(S(=O)(=O)Nc2ccc3c(c2)C(=O)N([C@@H](C)CO)C[C@H](C)[C@@H](CN(C)S(C)(=O)=O)OCCCC[C@H](C)O3)cc1	–	·	–	·	·	–
C[C@@H]1CN([C@@H](C)CO)C(=O)c2cc(NC(=O)CCCCCC(=O)Nc3ccccc3N)ccc2O[C@H]1CN(C)S(=O)(=O)c1ccccc1	–	·	·	·	·	–
O=C(/C=C/c1ccc([N+](=O)[O-])cc1)c1ccco1	–	–	–	–	–	–
C=CCNC(=O)C1CC(=O)N(c2ccc(OCc3ccc(F)cc3)cc2)C1 (stereo unspecified)	–	37	?	–	–	–
CCN1CCN(C(=O)c2cc(COc3ccc(C(C)=O)cc3OC)on2)CC1	–	38	71	–	–	–
CN1C(=O)c2cc(NS(=O)(=O)c3ccc(F)cc3)ccc2OC[C@H]2O[C@@H](CC(=O)Nc3cccc4ccccc34)CC[C@@H]21	–	·	–	·	·	–
CNCCC=C1c2ccccc2CCc2ccccc21	38!	–	–	–	–	–
C[C@@H]1CN([C@@H](C)CO)C(=O)c2cc(NC(=O)c3ccncc3)ccc2O[C@@H](C)CCCCO[C@H]1CN(C)Cc1ccncc1	–	·	·	·	·	–
O=C(NC(=S)NC1CCCCC1)c1ccccc1	–	–	45.2	–	–	–
Cc1ccc(NC(=O)c2sccc2C)nc1	–	52	–	–	–	–
CCOc1ccc(C(=O)Nc2nnc(NC(=S)Nc3ccccc3)s2)cc1	–	–	–	–	–	–
COc1cccc(Oc2ccc(N/C=C/C(=O)C(C)(C)C)cc2)c1	–	–	·	–	–	43.6
O=C1CC(c2ccccc2)Oc2ccc(Cl)cc21 (stereo unspecified)	–	–	·	–	–	–
O=C(C[C@@H]1CC[C@H]2[C@@H](COC[C@@H](O)CN2S(=O)(=O)c2ccccc2)O1)N1CCc2ccccc2C1	–	·	–	·	·	–
COc1ccccc1OCC(=O)Nc1nc(C)c(C)s1	–	35.5	–	–	85.3	–
C[C@@H]1CN([C@@H](C)CO)C(=O)c2cc(NC(=O)c3ccncc3)ccc2O[C@@H](C)CCCCO[C@H]1CN(C)C(=O)Nc1ccc2c(c1)OCO2	–	·	–	·	·	–
CNCCCN1c2ccccc2CCc2ccccc21	–	–	–	–	–	–
c1ccc(OCCNc2ccn3nc(-c4ccco4)cc3n2)cc1	–	–	48	–	·	–
CC(=O)Nc1nc(-c2ccc3c(c2)OCO3)cs1	–	53	–	–	–	–
SMILES	AF4-AF9 inh	Wnt act	esBAF inh	SMARCA2 act	MITF TRPM1 HTS	FGF22 binding
O=C(Nc1ccc(CN2CCOCC2)cc1)c1cc2ccccc2o1	·	·	–	–	105.4	·
CCCc1cc(=O)n2[nH]c(-c3cccc(Br)c3)cc2n1	–	–	52	–	·	–
C[C@@H]1CCCCO[C@H](CN(C)S(=O)(=O)c2ccccc2)[C@@H](C)CN([C@H](C)CO)C(=O)c2cc(NC(=O)CCC(F)(F)F)ccc2O1	–	·	–	·	·	3.9
c1cncc(-c2noc(CC3CCCCC3)n2)c1	·	·	42.0	–	–	·
CCOc1ccc(/C=C/C(=O)Nc2ccc(C(N)=O)cc2)cc1OC	·	·	·	–	–	·
Cn1c(N)c(N2CCCCC2)c(=O)n(CC(=O)Nc2cccc(C#N)c2)c1=O	–	–	–	–	–	43.0
C=C(C)CN(CC)C(=O)CC1C(=O)NCCN1Cc1c(F)cccc1Cl (stereo unspecified)	–	–	·	–	–	43
C[C@@H]1CN([C@H](C)CO)C(=O)CCCn2cc(nn2)CO[C@@H]1CN(C)Cc1ccc(Oc2ccccc2)cc1	–	·	–	·	·	–
Cc1cccc(N=Nc2c(C)nn(-c3ccccc3)c2N)c1C	–	–	·	–	–	–
N#CC(=C1CCCC1)c1nc(-c2cc3ccccc3oc2=O)cs1	–	–	108	–	88	–
O=C(CNc1ccccc1F)Nc1cccc2ccccc12	–	–	63.8	–	–	–
O=C(c1cnccn1)N1C[C@H]2[C@@H](c3ccccc31)[C@@H](CO)N2Cc1ccccc1Cl	–	·	–	·	·	–
Fc1ccc(-c2nc3ccc(Cl)cn3c2Cc2ccsc2)cc1	–	–	?	–	·	–
CCOC(=O)c1ccc(N=NN(C)C)cc1	–	–	·	–	99.0	–
C[C@H](CO)N1C[C@H](C)[C@@H](CN(C)C(=O)C2CCC2)Oc2ncc(C#CCc3ccccc3)cc2C1=O	–	·	–	·	·	–
C=CCn1c(-c2ccc(Cl)cc2)c[nH]c1=S	·	–	–	–	–	·
O=C(c1ccc(Cn2c(=S)[nH]c3ccc(N4CCOCC4)cc3c2=O)cc1)N1CCN(c2ccc(F)cc2)CC1	–	–	·	–	–	–
CN(C)c1ccc2c(c1)[C@H]1C[C@H](CC(=O)NCc3ccncc3)O[C@H](CO)[C@H]1O2	–	·	–	·	·	–
CCCC(=O)Nc1ccc2c(c1)OC[C@H](C)N(Cc1ccccn1)C[C@H](C)[C@@H](OC)CN(C)C2=O	–	·	·	·	·	–
O=C(c1cccs1)C1CCCN(Cc2nc(Cc3ccccc3F)no2)C1 (stereo unspecified)	–	–	–	–	–	43
CN1C2=CC=CC=CC2=[N+](C)C12C([N+](=O)[O-])=CC(=[N+]([O-])[O-])C=C2[N+](=O)[O-] (stereo unspecified)	–	106.3	–	–	·	–
O=C(c1[nH]ncc1-c1ccccc1)C1CO1 (stereo unspecified)	–	–	·	–	·	–
